Here are results for 62 molecules from the antibiotic and cytotoxicity screens of Wong et al. (2023).

Screen size: about 39,000 compounds; about 1,500 (3.8%) were called active. The full list was thinned out, with actives kept by preference.

This assay relates to HSkMC (human skeletal muscle cells). The assay is described as follows: cytotoxicity call (relative viability < 0.9). The settings on record: 10 µM.
In the case of `COc1ccc2c3c([nH]c2c1)[C@H](CO)N(CC1CCCCC1)C[C@]13CCN(CC1)C(=O)Nc1cccc(c1)F`, the cytotoxicity call was “inactive”.

Regarding `CO[C@@H]1CN(C)C(=O)c2cc(NS(=O)(=O)CC(F)(F)F)ccc2OC[C@H](C)N(C(=O)NC(C)C)C[C@H]1C`, the cytotoxicity call is “inactive”.

As for `Cc1ncc(NC(=O)c2cccc(C(F)(F)F)c2)cc1-c1cnc(OC2CCOCC2)c(N2CCOCC2)c1`, the cytotoxicity call was “inactive”.

Regarding `O=C1CN(S(=O)(=O)Cc2ccccc2)C[C@H]2[C@H](c3ccc(C#Cc4ccc(F)cc4)cc3)[C@@H](CO)N12`, the cytotoxicity call was “active”.

Regarding `C=CC(=O)N1CC[C@@H](Oc2nc(Nc3ccc(N4CCC(N5CCN(C)CC5)CC4)cc3)c(C(N)=O)nc2CC)C1`, the cytotoxicity call was “active”.

Take `C[C@@H]1CCCCO[C@H](CN(C)S(C)(=O)=O)[C@@H](C)CN([C@@H](C)CO)C(=O)c2cc(NS(=O)(=O)c3ccc(F)cc3)ccc2O1`: the cytotoxicity call is “inactive”.

Turning to `COc1ccc(C2=NS(=O)(=O)N(C)C(C(=O)N3CCC(C(N)=O)CC3)=C2)cc1`, the cytotoxicity call was “inactive”.

With `C[C@@H]1CCCCO[C@@H](CN(C)Cc2ccc(C(F)(F)F)cc2)[C@@H](C)CN([C@H](C)CO)C(=O)c2cc(NS(C)(=O)=O)ccc2O1`, the cytotoxicity call is “inactive”.

With `COc1ccc(S(=O)(=O)Nc2ccc3c(c2)C(=O)N([C@@H](C)CO)C[C@H](C)[C@H](CN(C)C(=O)NC2CCCCC2)OCCCC[C@H](C)O3)cc1`, the cytotoxicity call was “inactive”.

As for `Nc1ncnc2c1ncn2[C@H]1O[C@@H](CO)[C@H](O)[C@@H]1O`, the cytotoxicity call was “inactive”.

Regarding `COCC#Cc1ccc2c(c1)O[C@H](CN(C)S(=O)(=O)c1cccc(F)c1)[C@H](C)CN([C@H](C)CO)S2(=O)=O`, the cytotoxicity call is “inactive”.

Consider `CC(C)NC(=O)N(C)C[C@@H]1OCCCC[C@@H](C)Oc2ccc(NC(=O)Nc3ccc(C(F)(F)F)cc3)cc2C(=O)N([C@@H](C)CO)C[C@H]1C`, for which the cytotoxicity call is “inactive”.

Consider `C[C@H]1CCCCO[C@H](CN(C)C(=O)C2CCCCC2)[C@@H](C)CN([C@@H](C)CO)C(=O)c2cc(NS(=O)(=O)c3cccs3)ccc2O1`, for which the cytotoxicity call is “inactive”.

Take `CC(C)NC(=O)N(C)C[C@@H]1Oc2ccc(NS(=O)(=O)c3cn(C)cn3)cc2CC(=O)N([C@@H](C)CO)C[C@@H]1C`: the cytotoxicity call is “inactive”.

In the case of `C[C@H](CO)N1C[C@H](C)[C@H](CN(C)C(=O)Nc2ccc3c(c2)OCO3)Oc2c(NC(=O)Nc3ccc(C(F)(F)F)cc3)cccc2C1=O`, the cytotoxicity call is “inactive”.

`COC(=O)C1=C(C)NC(C)=C(C(=O)NCCCN2CCC(c3ccccc3)(c3ccccc3)CC2)[C@@H]1c1ccc([N+](=O)[O-])cc1`: the cytotoxicity call is “inactive”.

Take `C[C@@H]1CCCCO[C@H](CN(C)Cc2ccc(C(F)(F)F)cc2)[C@@H](C)CN([C@@H](C)CO)C(=O)c2cc(NC(=O)NC3CCCCC3)ccc2O1`: the cytotoxicity call is “inactive”.

For `C[C@H](CO)N1C[C@H](C)[C@@H](CN(C)S(=O)(=O)c2cn(C)cn2)Oc2c(NC(=O)CCC(F)(F)F)cccc2C1=O`, the cytotoxicity call was “inactive”.

As for `C[C@H]1CN([C@@H](C)CO)C(=O)c2cccc(NC(=O)Nc3ccc4c(c3)OCO4)c2O[C@@H]1CN(C)Cc1ccc(C(F)(F)F)cc1`, the cytotoxicity call is “inactive”.

`C[C@@H]1CN([C@H](C)CO)C(=O)Cc2cc(NC(=O)Cc3cn(C)c4ccccc34)ccc2O[C@@H]1CN(C)Cc1ccc(C(F)(F)F)cc1`: the cytotoxicity call is “inactive”.

For `COc1ccc(CN(C)C[C@H]2OCCCC[C@H](C)Oc3ccc(NC(=O)NC(C)C)cc3C(=O)N([C@H](C)CO)C[C@H]2C)cc1`, the cytotoxicity call is “inactive”.

For `C[C@H](CO)N1C[C@H](C)[C@H](CN(C)C(=O)Nc2ccc3c(c2)OCO3)Oc2c(NC(=O)C3CC3)cccc2C1=O`, the cytotoxicity call was “inactive”.

Consider `C[C@H]1CCCCO[C@@H](CN(C)C(=O)Nc2cccc3ccccc23)[C@@H](C)CN([C@@H](C)CO)C(=O)c2cc(NS(=O)(=O)c3cccs3)ccc2O1`, for which the cytotoxicity call was “inactive”.

`COc1ccc(-c2cc(=O)c3c(O)cc(O[C@@H]4O[C@H](CO[C@H]5O[C@H](C)[C@@H](O)[C@H](O)[C@@H]5O)[C@@H](O)[C@H](O)[C@H]4O)cc3o2)cc1O`: the cytotoxicity call is “inactive”.

Take `Cc1noc(C)c1S(=O)(=O)N(C)C[C@H]1Oc2ccc(NC(=O)Cn3cnnn3)cc2C(=O)N([C@@H](C)CO)C[C@H]1C`: the cytotoxicity call is “inactive”.

`NCC(=O)NCC(=O)O`: the cytotoxicity call was “inactive”.

As to `C[C@@H]1CN([C@H](C)CO)C(=O)c2cc(NS(C)(=O)=O)ccc2O[C@@H]1CN(C)Cc1ccc(C(=O)O)cc1`, the cytotoxicity call is “inactive”.

For `O=C1C(=O)N(C[C@@H](O)COc2cccc3ccccc23)C(=O)C(=O)N1C[C@@H](O)COc1cccc2ccccc12`, the cytotoxicity call was “inactive”.

`C[C@H](CO)N1C[C@H](C)[C@H](CN(C)Cc2ccc(Cl)c(Cl)c2)OCCCC[C@H](C)Oc2ccc(NC(=O)Nc3ccc(C(F)(F)F)cc3)cc2C1=O`: the cytotoxicity call was “inactive”.

On to `C[C@H](CO)N1C[C@H](C)[C@H](CN(C)Cc2ccc(C(F)(F)F)cc2)OCCCC[C@H](C)Oc2ccc(NS(=O)(=O)c3ccccc3)cc2C1=O`, for which the cytotoxicity call is “inactive”.

As for `Cc1ccc(S(=O)(=O)Nc2ccc3c(c2)C(=O)N([C@H](C)CO)C[C@@H](C)[C@H](CN(C)C(=O)Nc2ccc(F)cc2)OCCCC[C@H](C)O3)cc1`, the cytotoxicity call was “active”.

For the molecule `C[C@H]1CN([C@@H](C)CO)C(=O)Cc2cc(NC(=O)Nc3ccc(C(F)(F)F)cc3)ccc2O[C@@H]1CN(C)Cc1ccc(C(F)(F)F)cc1`, the cytotoxicity call is “active”.

For `COc1ccc(CN(C)C[C@H]2OCCCC[C@@H](C)Oc3ccc(NS(=O)(=O)c4ccc(OC)cc4)cc3C(=O)N([C@@H](C)CO)C[C@@H]2C)cc1`, the cytotoxicity call was “inactive”.

In the case of `C[C@H](CO)N1C[C@H](C)[C@@H](CN(C)Cc2ccc3c(c2)OCO3)OCCCC[C@H](C)Oc2ccc(NC(=O)Nc3ccc(C(F)(F)F)cc3)cc2C1=O`, the cytotoxicity call was “active”.

As for `C[C@@H]1CN([C@H](C)CO)C(=O)c2cccc(NC(=O)Nc3ccc(C(F)(F)F)cc3)c2O[C@H]1CN(C)Cc1ccccc1`, the cytotoxicity call was “inactive”.

For `NC(=O)NCC#Cc1ccc2c(c1)[C@]1(C(=O)N2)[C@H](c2ccccc2OCCO)N2[C@H](c3ccccc3)[C@H](c3ccccc3)OC(=O)[C@H]2[C@@H]1C(=O)N1CCCCCCC1`, the cytotoxicity call was “inactive”.

For the molecule `C[C@H]1CN([C@@H](C)CO)C(=O)Cc2cc(NC(=O)C3CCCCC3)ccc2O[C@@H]1CN(C)Cc1ccc(Oc2ccccc2)cc1`, the cytotoxicity call is “inactive”.

In the case of `C[C@@H]1CN([C@@H](C)CO)C(=O)c2cccc(N(C)C)c2O[C@H]1CN(C)S(=O)(=O)c1ccc(Cl)cc1`, the cytotoxicity call is “inactive”.

Consider `C[C@H](CO)N1C[C@H](C)[C@@H](CN(C)S(=O)(=O)c2cccs2)Oc2ccc(NS(C)(=O)=O)cc2C1=O`, for which the cytotoxicity call is “inactive”.

For the molecule `CC(C)NC(=O)Nc1ccc2c(c1)CC(=O)N([C@@H](C)CO)C[C@H](C)[C@H](CN(C)Cc1ccc(-c3ccccc3)cc1)O2`, the cytotoxicity call was “inactive”.

For `CCOc1cc2ncc(C#N)c(Nc3ccc(OCc4ccccn4)c(Cl)c3)c2cc1NC(=O)/C=C/[C@H]1CCCN1C`, the cytotoxicity call is “inactive”.

Regarding `C[C@H]1CN([C@@H](C)CO)C(=O)CCCn2cc(nn2)CO[C@@H]1CN(C)Cc1cccc2c1OCCCO2`, the cytotoxicity call is “inactive”.

With `C[C@H]1CN([C@@H](C)CO)C(=O)c2c(c3ccccc3n2C)-c2ccccc2CO[C@H]1CN(C)C(=O)Nc1ccc(-c2ccccc2)cc1`, the cytotoxicity call is “inactive”.

As to `COc1ccc(CN(C)C[C@@H]2Oc3c(NC(=O)c4ccc(-c5nccs5)cc4)cccc3C(=O)N([C@H](C)CO)C[C@H]2C)cc1`, the cytotoxicity call is “active”.

As for `COc1ccc2c3c([nH]c2c1)[C@@H](CO)N(C[C@]13CCN(CC1)Cc1nccs1)C(=O)C1CCOCC1`, the cytotoxicity call is “inactive”.

`C[C@@H]1CN([C@H](C)CO)C(=O)c2cc(NC(=O)Nc3cccc4ccccc34)ccc2O[C@@H](C)CCCCO[C@@H]1CN(C)C(=O)C1CCCCC1`: the cytotoxicity call is “inactive”.

In the case of `C[C@H](CO)N1C[C@H](C)[C@H](CN(C)CC2CCCCC2)Oc2c(NC(=O)Nc3ccc(C(F)(F)F)cc3)cccc2C1=O`, the cytotoxicity call is “inactive”.

In the case of `C[C@H]1CCCCO[C@H](CN(C)Cc2ccc(C(=O)O)cc2)[C@@H](C)CN([C@@H](C)CO)C(=O)c2cc(NC(=O)C3CCCCC3)ccc2O1`, the cytotoxicity call was “inactive”.

In the case of `COc1cccc(NC(=O)N(C)C[C@H]2OCc3ccccc3-c3c(n(C)c4ccccc34)C(=O)N([C@@H](C)CO)C[C@H]2C)c1`, the cytotoxicity call is “inactive”.

Take `CC1=C(C(=O)OCCN(Cc2ccccc2)c2ccccc2)[C@H](c2cccc([N+](=O)[O-])c2)C(P2(=O)OCC(C)(C)CO2)=C(C)N1`: the cytotoxicity call is “inactive”.

On to `C[C@@H]1CN([C@H](C)CO)C(=O)c2cccc(NC(=O)Nc3ccc(C(F)(F)F)cc3)c2O[C@@H]1CN(C)Cc1ccc(-c2ccccc2)cc1`, for which the cytotoxicity call was “active”.

For `C[C@H]1CCCCO[C@@H](CN(C)C(=O)C2CCCCC2)[C@@H](C)CN([C@@H](C)CO)C(=O)c2cc(NC(=O)c3ccccc3)ccc2O1`, the cytotoxicity call was “inactive”.

In the case of `CCc1nc2ccc(C(=O)NC3CCN(Cc4ccccc4)CC3)cn2c1N(C)CCN1CCOCC1`, the cytotoxicity call was “inactive”.

As to `C[C@H](CO)N1C[C@H](C)[C@H](CN(C)C(=O)Nc2cccc3ccccc23)Oc2c(NC(=O)NC3CCCCC3)cccc2C1=O`, the cytotoxicity call was “inactive”.

`CC(C)N(CCOc1c(Br)cc(/C=C/C(=O)NCCCOc2c(Br)cc(CCN(C)C)cc2Br)cc1Br)C(C)C`: the cytotoxicity call was “active”.

For the molecule `COc1ccc2c3c(ccc2c1)-c1[nH]c2ccccc2c1CC3`, the cytotoxicity call is “inactive”.

For `C[C@@H]1CN([C@@H](C)CO)C(=O)c2cc(NS(=O)(=O)c3cn(C)cn3)ccc2O[C@@H](C)CCCCO[C@@H]1CN(C)C(=O)Nc1cccc2ccccc12`, the cytotoxicity call was “active”.

For the molecule `CCCCCCCCCCCCCCCC(=O)OCC(NC(=O)C(Cl)Cl)C(O)c1ccc([N+](=O)[O-])cc1` (configuration not stated), the cytotoxicity call was “inactive”.

Take `C[C@H]1CN([C@@H](C)CO)C(=O)c2cccc(NC(=O)Nc3ccc(F)cc3)c2O[C@H]1CN(C)CC1CCCCC1`: the cytotoxicity call is “inactive”.

Take `C[C@H](CO)N1C[C@H](C)[C@@H](CN(C)S(=O)(=O)c2ccc(Cl)cc2)Oc2c(NC(=O)Nc3ccc(C(F)(F)F)cc3)cccc2C1=O`: the cytotoxicity call was “inactive”.

For `C[C@H](CO)N1C[C@H](C)[C@H](CN(C)S(=O)(=O)c2ccc(Cl)cc2)Oc2c(NC(=O)Nc3ccc(C(F)(F)F)cc3)cccc2C1=O`, the cytotoxicity call is “inactive”.

On to `Cc1ccc(S(=O)(=O)Nc2ccc3c(c2)C(=O)N([C@H](C)CO)C[C@@H](C)[C@@H](CN(C)Cc2ccc(C(F)(F)F)cc2)O3)cc1`, for which the cytotoxicity call was “active”.
